Reference: PubChem BioAssay (NCI)
Where “and” joins values, the source holds several entries; their conditions need not be identical. Equal entries are not always repeated. This is part of a sample that, as a whole, favours compounds with a hit. Of some 79,000 tested, about 15% had one in any assay. Values without a mark were called inactive. Calls of active or inactive are those of the source. No stated cut-off is given here; in the data, active means growth inhibition above about 70%; inactive means the rest.

Legend:
[1] = NCI Yeast Anticancer Drug Screen. Data for the rad50 strain (AID 155);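 further: 0% = growth of vehicle-only cultures of the same strain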; conditions: S. cerevisiae rad50 strain growth inhibition, active compounds read high; at 50.0 µM unless noted
In short: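 A DNA repair-deficient yeast mutant serves as the test organism; compound-induced growth inhibition is calculated against vehicle-treated cells.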

[2] = NCI Yeast Anticancer Drug Screen. Data for the mec2-1 strain (AID 157); conditions: S. cerevisiae mec2-1 strain, active compounds read high; at 50.0 µM unless noted
In short: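 Strain: mec2-1 (DNA repair/cell cycle alteration). Compound exposure, then growth measured; inhibition expressed relative to vehicle.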

[3] = NCI Yeast Anticancer Drug Screen. Data for the sgs1 mgt1 strain (AID 161);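 further: 0% = growth of cultures given vehicle only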; conditions: S. cerevisiae sgs1 mgt1 strain, active compounds read high; at 50.0 µM unless noted
In short: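 Test agents were incubated with a DNA-repair-mutant yeast strain. Growth was then read and compared against vehicle-treated controls.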

[4] = NCI Yeast Anticancer Drug Screen. Data for the cln2 rad14 strain (AID 165);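 further: 0% = growth equal to vehicle treated cultures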; conditions: S. cerevisiae cln2 rad14 strain, active compounds read high; at 50.0 µM unless noted
In short: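 Compounds are applied to the cln2 rad14 yeast strain, and growth is then compared with that of vehicle-treated cultures to give inhibition.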

[5] = NCI Yeast Anticancer Drug Screen. Data for the bub3 strain (AID 167); conditions: S. cerevisiae bub3 mutant strain, active compounds read high; at 50.0 µM unless noted
In short: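 Inhibition values come from growth of compound-treated mutant yeast normalised to vehicle-treated controls.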

[6] = NCI Yeast Anticancer Drug Screen. Data for the mlh1 rad18 strain (AID 175); conditions: S. cerevisiae mlh1 rad18 strain growth inhibition, active compounds read high; at 50.0 µM unless noted
In short: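 Read-out is yeast growth inhibition, calculated against vehicle-only controls. The compound was applied to a strain engineered with DNA damage repair alterations.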

SMILES: COc1cc(/C=N/NC(=O)c2ccccc2NC(=O)c2ccccc2)ccc1O
- growth inhibition [1]: 2.05%
- growth inhibition [2]: -13%
- growth inhibition [3]: 20.1%
- growth inhibition [4]: -32.5%
- growth inhibition [5]: 37.7%
- growth inhibition [6]: 30.9%

SMILES: O=C(COCC(=O)N/N=C/C=C/c1ccccc1)N/N=C/C=C/c1ccccc1
- growth inhibition [1]: 7.7%
- growth inhibition [2]: -6.3%
- growth inhibition [3]: -0.65%
- growth inhibition [4]: 3.35%
- growth inhibition [5]: -2.95%
- growth inhibition [6]: 19.2%

SMILES: CCCCCC=C(C(=O)OCC)C(=O)OCC
- growth inhibition [1]: 22.9%
- growth inhibition [2]: -1.7%
- growth inhibition [3]: -4.15%
- growth inhibition [4]: 12.3%
- growth inhibition [5]: -30.4%
- growth inhibition [6]: 11.1%

SMILES: COc1ccccc1OC(=O)c1ccccc1
- growth inhibition [1]: -27.4%
- growth inhibition [2]: 7.4%
- growth inhibition [3]: -22.8%
- growth inhibition [4]: -9.1%
- growth inhibition [5]: 11.5%
- growth inhibition [6]: -5.35%

SMILES: O=c1nc2c(c(-c3ccc(F)cc3)[nH]1)COC/C2=C\c1ccc(F)cc1
- growth inhibition [1]: 18.2%
- growth inhibition [2]: 11.3%
- growth inhibition [3]: 34.5%
- growth inhibition [4]: 21.1%
- growth inhibition [5]: 28.6%
- growth inhibition [6]: 33.2%

SMILES: c1ccc(N=NC2(c3ccccc3)CC(c3ccccc3)=NN(c3ccccc3)C2NNc2ccccc2)cc1 (centres undefined)
- growth inhibition [1]: 53%
- growth inhibition [2]: 7.8%
- growth inhibition [3]: 23.8%
- growth inhibition [4]: 17.7%
- growth inhibition [5]: 6.75%
- growth inhibition [6]: 31.7%

SMILES: CCCCCCCCCCCCCCCCS(=O)(=O)N(/N=c1/sc2ccccc2n1C)C(=O)OCC
- growth inhibition [1]: -29.4%
- growth inhibition [2]: -32.3%
- growth inhibition [3]: -13.3%
- growth inhibition [4]: 21.4%
- growth inhibition [5]: -12.2%
- growth inhibition [6]: -27.8%

SMILES: CC(O)C(=O)OCCOc1ccc(Cl)cc1Cl (centres undefined)
- growth inhibition [1]: 7.75%
- growth inhibition [2]: 10.3%
- growth inhibition [3]: 27.3%
- growth inhibition [4]: -38.1%
- growth inhibition [5]: 31.3%
- growth inhibition [6]: 28.2%

SMILES: C(/C=N/Nc1ccccc1)=N\Nc1ccccc1
- growth inhibition [1]: 24.1%
- growth inhibition [2]: -8.15%
- growth inhibition [3]: -0.65%
- growth inhibition [4]: -3%
- growth inhibition [5]: -9.85%
- growth inhibition [6]: 8.8%

SMILES: CC1=CC(C)(C)[C@H]2O[C@@]3(O)C[C@]4(C)[C@H]5C[C@@](C(C)C)(O[C@H]4c4ccoc4)O[C@H]4[C@]5(C3)O[C@@]1(O)[C@]24O
- growth inhibition [1]: 5.2%
- growth inhibition [2]: 0.45%
- growth inhibition [3]: -11.9%
- growth inhibition [4]: -14.8%
- growth inhibition [5]: -13.4%
- growth inhibition [6]: -3.5%

SMILES: O=C1c2ccccc2C(=O)c2c3c(cc(NCCNCCO)c21)N(CCO)CCN3
- growth inhibition [1]: 29.4%
- growth inhibition [2]: 18.4%
- growth inhibition [3]: 33.8%
- growth inhibition [4]: 10.3%
- growth inhibition [5]: 34.8%
- growth inhibition [6]: 29.1%

SMILES: CCNc1ncnc2c1nnn2CC
- growth inhibition [1]: -5.55%
- growth inhibition [2]: -12.2%
- growth inhibition [3]: -15.8%
- growth inhibition [4]: -7.75%
- growth inhibition [5]: -27.4%
- growth inhibition [6]: 6.75%

SMILES: CCCCCCCS(=O)c1nc2ccccc2s1 (centres undefined)
- growth inhibition [1]: 37.2%
- growth inhibition [2]: 15.2%
- growth inhibition [3]: 60.9%
- growth inhibition [4]: 20.2%
- growth inhibition [5]: 42.8%
- growth inhibition [6]: 27.6%

SMILES: COC(=O)c1cc(C)n(C)c(=O)c1CN
- growth inhibition [1]: -6.4%
- growth inhibition [2]: 4.85%
- growth inhibition [3]: -8.6%
- growth inhibition [4]: -22.4%
- growth inhibition [5]: -8.8%
- growth inhibition [6]: 0.8%

SMILES: CNc1ccccc1C(=O)NCCCN
- growth inhibition [1]: -10.3%
- growth inhibition [2]: -25.6%
- growth inhibition [3]: 5%
- growth inhibition [4]: 2.75%
- growth inhibition [5]: 18.8%
- growth inhibition [6]: 0.45%

SMILES: Cc1cc(C)c(-c2noc(-c3ccc(Cl)cc3)c2C2=NCCN2)c(C)c1
- growth inhibition [1]: 29.9%
- growth inhibition [2]: 18.3%
- growth inhibition [3]: 18.1%
- growth inhibition [4]: 38.6%
- growth inhibition [5]: 17.7%
- growth inhibition [6]: 8.45%

SMILES: CN1c2ccccc2N(C(=O)c2ccc(Cl)cc2)C(CC(=O)O)c2cccn21 (centres undefined)
- growth inhibition [1]: 43.1%
- growth inhibition [2]: 31.1%
- growth inhibition [3]: 23.3%
- growth inhibition [4]: 44.8%
- growth inhibition [5]: 38.5%
- growth inhibition [6]: 29.2%

SMILES: CNc1nc(=O)[nH]c(C)c1[N+](=O)[O-]
- growth inhibition [1]: 19.9%
- growth inhibition [2]: 4.45%
- growth inhibition [3]: -6.9%
- growth inhibition [4]: -60.8%
- growth inhibition [5]: -4%
- growth inhibition [6]: 12.6%

SMILES: CCOC(=O)c1ccc(NC2Oc3cc4c(cc3C(c3cc(OC)c(OC)c(OC)c3)C2C)OCO4)cc1 (centres undefined)
- growth inhibition [1]: -1.6%
- growth inhibition [2]: -15.5%
- growth inhibition [3]: -2.65%
- growth inhibition [4]: 11.4%
- growth inhibition [5]: -9.8%
- growth inhibition [6]: -9.55%

SMILES: Oc1ccc(O)c(CNc2ccc(C(O)C(F)(F)F)cc2)c1 (centres undefined)
- growth inhibition [1]: 14.9%
- growth inhibition [2]: 9.2%
- growth inhibition [3]: 16.8%
- growth inhibition [4]: 6.45%
- growth inhibition [5]: 22.1%
- growth inhibition [6]: 15.9%

SMILES: CCOC(=O)c1c(-c2ccccc2)csc1NS(=O)(=O)c1ccc(C)cc1
- growth inhibition [1]: 81.8% (active)
- growth inhibition [2]: 78.2% (active)
- growth inhibition [3]: 87% (active)
- growth inhibition [4]: 82.3% (active)
- growth inhibition [5]: 81.8% (active)
- growth inhibition [6]: 90.6% (active)

SMILES: CCOC(=O)c1[nH]c(-c2[nH]c(-c3[nH]c(-c4[nH]c(C(=O)OCC)c(C)c4C(=O)OCC)c(C(=O)OCC)c3C)c(C)c2C(=O)OCC)c(C(=O)OCC)c1C
- growth inhibition [1]: -24.7%
- growth inhibition [2]: -16%
- growth inhibition [3]: -21.3%
- growth inhibition [4]: 6.85%
- growth inhibition [5]: -14.1%
- growth inhibition [6]: -74%

SMILES: O=S1(=O)C(c2ccccc2)=C1c1ccccc1
- growth inhibition [1]: -6.95%
- growth inhibition [2]: 6.55%
- growth inhibition [3]: 8.6%
- growth inhibition [4]: 24.6%
- growth inhibition [5]: -11.7%
- growth inhibition [6]: 17.6%

SMILES: CC1OC(O)C(O)C(O)C1O (centres undefined)
- growth inhibition [1]: -19.3% and 13.9%
- growth inhibition [2]: -11.7% and 6.25%
- growth inhibition [3]: -43.6% and 31%
- growth inhibition [4]: -65.2% and 34.1%
- growth inhibition [5]: -39.3% and 27.2%
- growth inhibition [6]: -28.6% and 25.6%

SMILES: CCOC(=O)COc1ccc(OC)c2c1C(=O)CCC2
- growth inhibition [1]: 21.1%
- growth inhibition [2]: 16.7%
- growth inhibition [3]: 6.15%
- growth inhibition [4]: 29.2%
- growth inhibition [5]: 10%
- growth inhibition [6]: 15%

SMILES: c1ccc(CC2=NCCO2)cc1
- growth inhibition [1]: -5.55%
- growth inhibition [2]: 2.25%
- growth inhibition [3]: -3.3%
- growth inhibition [4]: -33%
- growth inhibition [5]: 3.85%
- growth inhibition [6]: -25.9%

SMILES: O=C(CCS(=O)(=O)CCC(=O)c1ccc2ccccc2c1)c1ccc2ccccc2c1
- growth inhibition [1]: -66.8%
- growth inhibition [2]: -13.2%
- growth inhibition [3]: -2.4%
- growth inhibition [4]: -35.3%
- growth inhibition [5]: 0.25%
- growth inhibition [6]: -52.5%

SMILES: CC(C)CCC(C)C1CCC2C3CCC4CC(=O)CC4(C)C3CCC12C (centres undefined)
- growth inhibition [1]: -13.5%
- growth inhibition [2]: 7.2%
- growth inhibition [3]: -20.1%
- growth inhibition [4]: -10.4%
- growth inhibition [5]: -11.6%
- growth inhibition [6]: 2.85%

SMILES: O=[N+]([O-])c1cc(C(Nc2nncs2)Nc2nncs2)ccc1Cl
- growth inhibition [1]: 12.6%
- growth inhibition [2]: 8.25%
- growth inhibition [3]: 43.9%
- growth inhibition [4]: 11%
- growth inhibition [5]: 2.5%
- growth inhibition [6]: 46.6%

SMILES: CC(C)(O)C#CC(C)(C)O
- growth inhibition [1]: 1.1%
- growth inhibition [2]: -7.7%
- growth inhibition [3]: -10.7%
- growth inhibition [4]: 0.25%
- growth inhibition [5]: 5.65%
- growth inhibition [6]: -11.7%

SMILES: COc1ccc(CCNCC(O)CSc2ccc(Cl)cc2)cc1OC (centres undefined)
- growth inhibition [1]: 74.8% (active)
- growth inhibition [2]: 20.4%
- growth inhibition [3]: 73% (active)
- growth inhibition [4]: 27.9%
- growth inhibition [5]: 22%
- growth inhibition [6]: 30.6%

SMILES: CCC1=C(c2ccc(OC)cc2)CC[C@@]2(CCNC2=O)[C@@H]1C
- growth inhibition [1]: 4.8%
- growth inhibition [2]: -0.2%
- growth inhibition [3]: -5.45%
- growth inhibition [4]: 14.3%
- growth inhibition [5]: 3.8%
- growth inhibition [6]: 8.8%

SMILES: C/C=C(\C)c1cc(=O)c2c(C)cc3c(c2o1)C(OC)(OC(C)=O)c1c(O)c(C2CC(C)(N(C)C)C(OC(C)=O)C(C)O2)cc(C2CC(N(C)C)C(OC(C)=O)C(C)O2)c1C3=O (centres undefined)
- growth inhibition [1]: -23.9%
- growth inhibition [2]: -28.3%
- growth inhibition [3]: -30.8%
- growth inhibition [4]: 0.5%
- growth inhibition [5]: -21.6%
- growth inhibition [6]: -4.8%

SMILES: Cc1c(NC(=S)NC(=O)c2ccc([N+](=O)[O-])cc2)c(=O)n(-c2ccccc2)n1C
- growth inhibition [1]: 19.6%
- growth inhibition [2]: 5.7%
- growth inhibition [3]: 16.2%
- growth inhibition [4]: 17.9%
- growth inhibition [5]: 32.9%
- growth inhibition [6]: 18.6%

SMILES: COc1ccc(SSc2ccc(OC)cc2C(=O)O)c(C(=O)O)c1
- growth inhibition [1]: -4%
- growth inhibition [2]: -19.1%
- growth inhibition [3]: -21.1%
- growth inhibition [4]: 1.4%
- growth inhibition [5]: -36.1%
- growth inhibition [6]: 1.8%

SMILES: CCOC(=O)Cc1nc(/C(C#N)=C/c2ccco2)[nH]c(=O)c1C#N
- growth inhibition [1]: 2.4%
- growth inhibition [2]: 7.8%
- growth inhibition [3]: 30.9%
- growth inhibition [4]: 34.2%
- growth inhibition [5]: 8.15%
- growth inhibition [6]: 39.6%

SMILES: c1ccc(C2(c3ccc(C4(c5ccccc5)Oc5ccccc5S4)[nH]3)Oc3ccccc3S2)cc1 (centres undefined)
- growth inhibition [1]: 20.4%
- growth inhibition [2]: -12.2%
- growth inhibition [3]: -4.4%
- growth inhibition [4]: 11.6%
- growth inhibition [5]: -16.7%
- growth inhibition [6]: 20.2%

SMILES: O=C(/C=C/c1ccc(OCc2ccccc2)cc1)c1cccc([N+](=O)[O-])c1
- growth inhibition [1]: 4.7%
- growth inhibition [2]: 6.35%
- growth inhibition [3]: -5.85%
- growth inhibition [4]: 9.15%
- growth inhibition [5]: -0.05%
- growth inhibition [6]: 12.2%

SMILES: OC1COC(c2ccccc2)OC1 (centres undefined)
- growth inhibition [1]: -7.15%
- growth inhibition [2]: -2.1%
- growth inhibition [3]: 4.15%
- growth inhibition [4]: -5.85%
- growth inhibition [5]: -1.75%
- growth inhibition [6]: 24.6%
